# Data: PubChem BioAssay
# Calls of active or inactive are those of the source.
# Legend:
# [1] = tested on: Plasmodium falciparum Sir2 (PF13_0152, Sir2A); assay: pfSir2 binders on small-molecule microarrays, primary screen, biochemical, small-molecule microarray, 635 nm fluorescence (AID 1098); conditions: small-molecule microarray binding, fluorescence 635 nm; higher = more signal;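 also: score merges spot fluorescence intensity with its signal-to-noise ratio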
# [2] = small-molecule microarray binders of probe aDKK1, primary screen, biochemical, biotinylated probe, 635/667 nm fluorescence (AID 1099); conditions: higher = more signal;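 also: score merges 667nm spot fluorescence with signal to noise across triplicate slides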
# [3] = small-molecule microarray binders of probe aCHRDL2, primary screen, biochemical, biotinylated probe, 635/667 nm fluorescence (AID 1100); conditions: higher = more signal
# [4] = splicing luciferase reporter signal modulators, primary screen, spliceosome inhibition project, cell-based, HEK293, splice +/- reporter (AID 1101); conditions: luminescence, 24 h, higher = more signal, called active from +8 up or from −8 down;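 also: HEK293 cells carrying a splicing-competent luciferase reporter gene; test concentration not given here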
# [5] = target: Fibroblast growth factor 10 (Homo sapiens) (UniProt O15520); assay: FGF10 binders on small-molecule microarrays, primary screen, biochemical, small-molecule microarray, 635 nm fluorescence (AID 1102); conditions: FGF10 binding, fluorescence 635 nm, higher = more signal
# Fibroblast growth factor 10 (Homo sapiens), sequence (O15520 whole entry, looked up): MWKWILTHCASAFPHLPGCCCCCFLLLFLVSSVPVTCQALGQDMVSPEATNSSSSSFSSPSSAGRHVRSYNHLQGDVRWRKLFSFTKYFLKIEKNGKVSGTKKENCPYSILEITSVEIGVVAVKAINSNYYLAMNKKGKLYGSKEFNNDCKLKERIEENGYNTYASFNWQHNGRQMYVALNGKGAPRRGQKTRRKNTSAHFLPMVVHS
# [6] = tested on: glycogen synthase kinase-3 (GSK3A per assay name; protocol says GSK3B); assay: GSK3 binders on small-molecule microarrays, primary screen, biochemical, small-molecule microarray, 635 nm fluorescence, GSK3A (AID 1103); conditions: small-molecule microarray binding, fluorescence 635 nm; higher = more signal; also: the record names both GSK3A and GSK3B
# [7] = target: Epidermal growth factor receptor (Homo sapiens) (UniProt P00533); assay: EGFR binders on small-molecule microarrays, primary screen, biochemical, small-molecule microarray, 635 nm fluorescence (AID 1104); conditions: EGFR binding, higher = more signal;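 also: score merges 667 nm emission intensity with spot signal to noise over triplicate slides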
# Epidermal growth factor receptor (Homo sapiens), sequence (P00533 whole entry, looked up): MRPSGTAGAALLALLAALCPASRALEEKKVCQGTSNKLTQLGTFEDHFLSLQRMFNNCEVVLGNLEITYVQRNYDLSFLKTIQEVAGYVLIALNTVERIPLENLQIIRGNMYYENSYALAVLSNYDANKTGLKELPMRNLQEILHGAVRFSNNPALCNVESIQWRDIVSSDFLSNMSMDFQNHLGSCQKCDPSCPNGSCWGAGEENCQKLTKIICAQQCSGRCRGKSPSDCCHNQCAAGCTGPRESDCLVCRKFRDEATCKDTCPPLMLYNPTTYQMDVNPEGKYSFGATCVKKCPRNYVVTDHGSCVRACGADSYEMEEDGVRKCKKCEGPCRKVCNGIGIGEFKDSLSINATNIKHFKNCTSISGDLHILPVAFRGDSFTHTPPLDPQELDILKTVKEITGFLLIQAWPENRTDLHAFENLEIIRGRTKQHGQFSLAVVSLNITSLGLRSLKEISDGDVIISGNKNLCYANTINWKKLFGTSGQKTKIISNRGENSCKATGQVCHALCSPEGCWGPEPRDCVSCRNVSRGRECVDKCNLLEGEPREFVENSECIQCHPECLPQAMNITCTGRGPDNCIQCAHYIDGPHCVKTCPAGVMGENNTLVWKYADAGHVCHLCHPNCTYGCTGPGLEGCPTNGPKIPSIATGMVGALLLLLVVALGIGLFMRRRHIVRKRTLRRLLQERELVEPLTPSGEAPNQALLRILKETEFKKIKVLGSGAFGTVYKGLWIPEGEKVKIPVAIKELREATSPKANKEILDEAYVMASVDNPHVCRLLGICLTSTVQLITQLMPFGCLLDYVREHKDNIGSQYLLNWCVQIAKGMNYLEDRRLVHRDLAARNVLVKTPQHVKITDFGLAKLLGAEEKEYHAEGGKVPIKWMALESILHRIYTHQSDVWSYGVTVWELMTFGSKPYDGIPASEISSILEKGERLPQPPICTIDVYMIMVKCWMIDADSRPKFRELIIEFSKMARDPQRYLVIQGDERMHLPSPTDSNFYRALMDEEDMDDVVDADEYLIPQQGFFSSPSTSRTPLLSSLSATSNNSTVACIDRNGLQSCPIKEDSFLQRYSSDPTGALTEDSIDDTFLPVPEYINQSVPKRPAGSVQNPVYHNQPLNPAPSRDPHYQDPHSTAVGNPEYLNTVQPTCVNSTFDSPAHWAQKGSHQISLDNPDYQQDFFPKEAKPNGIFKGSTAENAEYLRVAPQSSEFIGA
# [8] = target: Follistatin-related protein 3 (Homo sapiens) (UniProt O95633); assay: FSTL3 binders on small-molecule microarrays, primary screen, biochemical, small-molecule microarray, 635 nm fluorescence (AID 1105); conditions: FSTL3 binding, higher = more signal;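 also: score merges emission near 667 nm and signal to noise per printed spot across three slides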
# Follistatin-related protein 3 (Homo sapiens), sequence (O95633 whole entry, looked up): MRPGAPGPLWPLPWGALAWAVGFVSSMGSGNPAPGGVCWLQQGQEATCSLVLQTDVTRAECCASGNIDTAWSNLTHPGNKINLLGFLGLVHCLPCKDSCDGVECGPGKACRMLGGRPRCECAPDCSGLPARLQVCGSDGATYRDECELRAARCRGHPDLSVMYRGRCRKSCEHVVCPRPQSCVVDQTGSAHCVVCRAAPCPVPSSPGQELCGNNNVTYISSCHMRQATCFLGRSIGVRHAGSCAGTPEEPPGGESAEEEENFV
# [9] = target: Dickkopf-related protein 1 (Homo sapiens) (UniProt O94907); assay: DKK1 binders on small-molecule microarrays, primary screen, biochemical, small-molecule microarray, 635 nm fluorescence scan (AID 1106); conditions: DKK1 binding, higher = more signal;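 also: score merges emission near 667 nm with signal to noise over three replicate slides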
# Dickkopf-related protein 1 (Homo sapiens), sequence (O94907 whole entry, looked up): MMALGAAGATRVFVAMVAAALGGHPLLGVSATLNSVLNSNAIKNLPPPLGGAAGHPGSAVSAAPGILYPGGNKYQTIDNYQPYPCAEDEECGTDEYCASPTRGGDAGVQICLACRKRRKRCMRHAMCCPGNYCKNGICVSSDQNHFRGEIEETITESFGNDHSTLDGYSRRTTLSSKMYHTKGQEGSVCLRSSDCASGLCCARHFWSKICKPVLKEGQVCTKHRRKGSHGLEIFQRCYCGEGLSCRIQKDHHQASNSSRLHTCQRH
# [10] = tested on: Inhibin beta A chain (activin A); assay: INHBA (activin A) binders on microarrays, primary screen, biochemical, small-molecule microarray, 635 nm fluorescence scan (AID 1107); conditions: small-molecule microarray binding, higher = more signal;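 also: mouse activin A protein probed at 4.33 µg/mL on printed slides; score merges bound-protein fluorescence near 667 nm with spot signal-to-noise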
# [11] = tested on: Human papillomavirus type 1a protein E7 (residues 44-93); assay: HPV1a E7 fragment binders on microarrays, primary screen, biochemical, small-molecule microarray, residues 44-93, 635 nm fluorescence (AID 1108); conditions: small-molecule microarray binding, fluorescence 635 nm; higher = more signal;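 also: E7 fragment applied at 1 µg/mL in TBST for 1 h at 4 C; score combines spot fluorescence with its signal to noise ratio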
# [12] = modulators of HCV replicon luciferase signal, primary screen, HCV replication inhibitor project, Huh7 cells, luciferase reporter (AID 1109); conditions: 48 h, higher = more signal;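 also: huh7 hepatoma cells harbouring a luciferase neomycin HCV replicon reporter; luciferase luminescence as measure of HCV replicon replication; test concentration not given here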
# [13] = target: Left-right determination factor 2 (Homo sapiens) (UniProt O00292); assay: LEFTY2 binders on small-molecule microarrays, primary screen, biochemical, small-molecule microarray, 635 nm fluorescence scan (AID 1110); conditions: LEFTY2 binding, higher = more signal
# Left-right determination factor 2 (Homo sapiens), sequence (O00292 whole entry, looked up): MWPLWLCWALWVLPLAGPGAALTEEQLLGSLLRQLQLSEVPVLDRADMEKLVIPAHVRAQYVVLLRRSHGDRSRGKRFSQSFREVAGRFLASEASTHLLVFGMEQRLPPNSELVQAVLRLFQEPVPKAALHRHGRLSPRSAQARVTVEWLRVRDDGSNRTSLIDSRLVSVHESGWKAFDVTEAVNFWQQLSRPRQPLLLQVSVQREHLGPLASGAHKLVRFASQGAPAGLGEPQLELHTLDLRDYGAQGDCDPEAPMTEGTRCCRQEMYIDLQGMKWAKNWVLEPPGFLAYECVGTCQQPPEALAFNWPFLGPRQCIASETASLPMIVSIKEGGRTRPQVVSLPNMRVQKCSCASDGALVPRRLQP
# [14] = target: Calmodulin-1 (Homo sapiens) (UniProt P0DP23); assay: CALM1 binders on microarrays, EGTA buffer, profiling panel, biochemical, small-molecule microarray, Cy5-labelled CALM1 (AID 1111); conditions: Cy5-CALM1 binding fluorescence, higher = more signal;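 also: labelled calmodulin applied in Tris saline Tween buffer holding calcium plus EGTA and DTT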
# [15] = target: Calmodulin-1 (Homo sapiens) (UniProt P0DP23); assay: calcium-bound CALM1 binders on microarrays, profiling panel, artefact control for SMM control-protein annotation, biochemical, small-molecule microarray, Cy5-labelled CALM1, plus calcium (AID 1112); conditions: Cy5-CALM1 binding fluorescence, higher = more signal;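 also: score merges spot fluorescence with signal to noise from triplicate slides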
# [16] = small-molecule microarray binders of probe aWnt5a, primary screen, biochemical, biotinylated probe, 635/667 nm fluorescence (AID 1113); conditions: higher = more signal;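 also: score merges 667 nm fluorescence intensity with signal-to-noise per printed feature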
# [17] = small-molecule microarray binders of probe aShh, primary screen, biochemical, biotinylated probe, 635/667 nm fluorescence (AID 1114); conditions: higher = more signal;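 also: probe is biotin-labelled aShh protein from a stem cell growth factor screen; measures binding of labelled protein to compounds printed on the slide; score merges feature fluorescence at 667 nm with signal-to-noise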
# [18] = small-molecule microarray binders of probe aNog, primary screen, biochemical, biotinylated probe, 635/667 nm fluorescence (AID 1115); conditions: higher = more signal;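 also: probe is biotinylated aNog protein used at 0.15 µg/mL for 1 h at 4 C; z-score combines 667 nm fluorescence of each spot with its signal to noise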
# [19] = target: Torsin-1A-interacting protein 1 (Homo sapiens) (UniProt Q5JTV8); assay: LAP1 binders from COS7 cell lysate, primary screen, small-molecule microarray, 635/667 nm fluorescence (AID 1116); conditions: COS7-hLAP1 lysate binding, 635 nm fluorescence, higher = more signal
# Torsin-1A-interacting protein 1 (Homo sapiens), sequence (Q5JTV8 whole entry, looked up): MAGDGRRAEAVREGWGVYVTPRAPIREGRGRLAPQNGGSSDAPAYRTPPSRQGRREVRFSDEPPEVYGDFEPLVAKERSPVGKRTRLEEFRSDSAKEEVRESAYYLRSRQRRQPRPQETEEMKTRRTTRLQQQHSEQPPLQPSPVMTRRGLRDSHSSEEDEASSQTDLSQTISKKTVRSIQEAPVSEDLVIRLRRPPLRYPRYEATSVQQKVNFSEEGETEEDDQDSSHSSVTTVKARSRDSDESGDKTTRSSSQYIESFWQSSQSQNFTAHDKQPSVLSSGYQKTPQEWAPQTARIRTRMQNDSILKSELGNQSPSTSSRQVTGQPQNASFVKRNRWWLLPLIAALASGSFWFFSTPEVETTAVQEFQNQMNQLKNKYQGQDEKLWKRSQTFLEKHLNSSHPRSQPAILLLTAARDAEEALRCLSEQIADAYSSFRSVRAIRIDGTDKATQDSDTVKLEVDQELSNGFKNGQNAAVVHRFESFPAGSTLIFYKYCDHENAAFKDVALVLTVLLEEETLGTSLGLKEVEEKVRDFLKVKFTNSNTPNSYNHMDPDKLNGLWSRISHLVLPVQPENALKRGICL
# [20] = target: Alpha-bungarotoxin (Bungarus multicinctus) (UniProt P60615); assay: alpha-bungarotoxin binders on microarray, profiling panel, artefact control for SMM control protein annotation, biochemical, small-molecule microarray, Alexa647 label, 635/667 nm fluorescence (AID 1117); conditions: alpha-BTX-A647 binding fluorescence, higher = more signal
# Alpha-bungarotoxin (Bungarus multicinctus), sequence (P60615 whole entry, looked up): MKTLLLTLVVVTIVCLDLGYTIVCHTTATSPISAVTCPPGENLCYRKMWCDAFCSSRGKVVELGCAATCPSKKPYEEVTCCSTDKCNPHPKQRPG
structure (smiles),measurement,setting,value
NC(=O)[C@@H]1[C@H]2C(=O)O[C@H](c3ccccc3)[C@H](c3ccccc3)N2[C@H](c2ccc(OCCO)cc2)[C@@]12C(=O)Nc1ccc(C#CC3=CCCCC3)cc12,composite z-score,[1],1.36
same,composite z-score,[2],-0.134
same,composite z-score,[3],-0.233
same,z-score,[4],-0.857 (inactive)
same,composite z-score,[5],1.21
same,composite z-score,[6],1.32
same,composite z-score,[7],0.544
same,composite z-score,[8],0.588
same,composite z-score,[9],0.372
same,composite z-score,[10],0.357
same,composite z-score,[11],1.36
same,z-score,[12],-3.2
same,composite z-score,[13],0.759
same,composite z-score,[14],0.658
same,composite z-score,[15],-0.223
same,composite z-score,[16],0.0182
same,composite z-score,[17],0.031
same,composite z-score,[18],0.0415
same,composite z-score,[19],1.06
same,composite z-score,[20],0.711
O=C(O)[C@H]1C[C@H]2C(=O)N3CCC[C@H]3C(=O)N2[C@H]1c1ccc(O)cc1,composite z-score,[1],0.383
same,composite z-score,[2],-0.0067
same,composite z-score,[3],0.915
same,z-score,[4],0.127 (inactive)
same,composite z-score,[5],-1.41
same,composite z-score,[6],-0.474
same,composite z-score,[7],-1.51
same,composite z-score,[8],-0.949
same,composite z-score,[9],-1.13
same,composite z-score,[10],-0.209
same,composite z-score,[11],-0.124
same,z-score,[12],0.253
same,composite z-score,[13],-2.21
same,composite z-score,[14],-0.342
same,composite z-score,[15],0.123
same,composite z-score,[16],-0.202
same,composite z-score,[17],-0.348
same,composite z-score,[18],-0.216
same,composite z-score,[19],0.319
same,composite z-score,[20],-1.55
CCCCC(=C=CC[C@@H](O)c1ccc(CO)o1)CCO,composite z-score,[1],0.175
same,composite z-score,[2],-0.119
same,composite z-score,[3],-0.479
same,z-score,[4],0.37 (inactive)
same,composite z-score,[5],0.788
same,composite z-score,[6],0.621
same,composite z-score,[7],-0.617
same,composite z-score,[8],-0.0762
same,composite z-score,[9],0.294
same,composite z-score,[10],1.26
same,composite z-score,[11],0.378
same,z-score,[12],-0.379
same,composite z-score,[13],0.38
same,composite z-score,[14],-0.111
same,composite z-score,[15],-0.641
same,composite z-score,[16],-0.0462
same,composite z-score,[17],0.365
same,composite z-score,[18],-0.158
same,composite z-score,[19],0.148
same,composite z-score,[20],-0.168
CCCCN1CC=CC23O[C@@H]4/C=C\CCCOC(=O)C4[C@H]2C(=O)N(CCCCCO)[C@@H]3C1=O (stereo not given in full),composite z-score,[1],1.29
same,composite z-score,[2],-0.37
same,composite z-score,[3],-0.167
same,z-score,[4],1.08 (inactive)
same,composite z-score,[5],-0.552
same,composite z-score,[6],-1.34
same,composite z-score,[7],-1.13
same,composite z-score,[8],-1.08
same,composite z-score,[9],-0.443
same,composite z-score,[10],0.653
same,composite z-score,[11],-0.766
same,z-score,[12],-0.895
same,composite z-score,[13],-0.68
same,composite z-score,[14],-0.803
same,composite z-score,[15],-1.24
same,composite z-score,[16],-0.172
same,composite z-score,[17],-0.221
same,composite z-score,[18],-0.357
same,composite z-score,[19],0.328
same,composite z-score,[20],-0.509
O=C(CS)NCCCCCNC(=O)[C@H]1C[C@H]2C(=O)NCC(=O)N2[C@H]1c1ccc(O)cc1,composite z-score,[1],0.394
same,composite z-score,[2],-0.164
same,composite z-score,[3],0.699
same,z-score,[4],-1.35 (inactive)
same,composite z-score,[5],-1.04
same,composite z-score,[6],-1.32
same,composite z-score,[7],-0.641
same,composite z-score,[8],-0.749
same,composite z-score,[9],-0.887
same,composite z-score,[10],-0.583
same,composite z-score,[11],-1.12
same,z-score,[12],0.464
same,composite z-score,[13],-0.55
same,composite z-score,[14],-0.0906
same,composite z-score,[15],-0.0879
same,composite z-score,[16],-0.256
same,composite z-score,[17],-0.214
same,composite z-score,[18],-0.175
same,composite z-score,[19],-0.736
same,composite z-score,[20],-0.129
C[N+](C)(C)CCCC[C@@H]1NC(=O)[C@@H]2C[C@H](C(=O)NCCCCCCNC(=O)CS)[C@H](c3ccc(O)cc3)N2C1=O,composite z-score,[1],1.09
same,composite z-score,[2],-0.0559
same,composite z-score,[3],0.492
same,z-score,[4],0.00498 (inactive)
same,composite z-score,[5],-0.387
same,composite z-score,[6],-1.28
same,composite z-score,[7],-0.502
same,composite z-score,[8],-1.58
same,composite z-score,[9],-0.141
same,composite z-score,[10],-0.655
same,composite z-score,[11],-0.421
same,z-score,[12],0.164
same,composite z-score,[13],-0.638
same,composite z-score,[14],-0.4
same,composite z-score,[15],-0.281
same,composite z-score,[16],-0.237
same,composite z-score,[17],-0.304
same,composite z-score,[18],-0.0721
same,composite z-score,[19],0.958
same,composite z-score,[20],1.33
COc1ccc(NC(=O)O[C@H]2[C@H](OC(=O)c3cc4ccccc4[nH]3)[C@@H](OC(=O)c3cc4ccccc4[nH]3)[C@@H](OC)O[C@@H]2CO)cc1,composite z-score,[1],1.24
same,composite z-score,[2],-0.0147
same,composite z-score,[3],0.358
same,z-score,[4],-1.07 (inactive)
same,composite z-score,[5],0.523
same,composite z-score,[6],0.212
same,composite z-score,[7],-0.245
same,composite z-score,[8],0.448
same,composite z-score,[9],-0.011
same,composite z-score,[10],0.287
same,composite z-score,[11],-0.548
same,z-score,[12],-1.98
same,composite z-score,[13],0.046
same,composite z-score,[14],0.467
same,composite z-score,[15],-0.206
same,composite z-score,[16],-0.0512
same,composite z-score,[17],0.0121
same,composite z-score,[18],-0.0612
same,composite z-score,[19],1.04
same,composite z-score,[20],0.243
COC(=O)[C@@]1(Cc2ccc(OC)cc2)[C@H]2c3cc(C(=O)N4CCCC4)n(CCSCCO)c3C[C@H]2CN1C(=O)c1ccccc1,composite z-score,[1],0.45
same,composite z-score,[2],0.852
same,composite z-score,[3],1.21
same,z-score,[4],-0.657 (inactive)
same,composite z-score,[5],0.556
same,composite z-score,[6],0.541
same,composite z-score,[7],0.0009
same,composite z-score,[8],-0.17
same,composite z-score,[9],-0.984
same,composite z-score,[10],0.435
same,composite z-score,[11],1.37
same,z-score,[12],-1.48
same,composite z-score,[13],-0.641
same,composite z-score,[14],1.66
same,composite z-score,[15],0.644
same,composite z-score,[16],0.151
same,composite z-score,[17],0.0039
same,composite z-score,[18],2.04
same,composite z-score,[19],1.01
same,composite z-score,[20],1.22
CCCCN1CC=CC23O[C@@H]4C=CCCOC(=O)C4[C@H]2C(=O)N(CCCCCO)[C@@H]3C1=O (stereo not given in full),composite z-score,[1],1.2
same,composite z-score,[2],-0.359
same,composite z-score,[3],0.413
same,z-score,[4],-0.268 (inactive)
same,composite z-score,[5],-1.1
same,composite z-score,[6],-0.649
same,composite z-score,[7],-0.95
same,composite z-score,[8],-1.15
same,composite z-score,[9],-0.787
same,composite z-score,[10],0.26
same,composite z-score,[11],-0.977
same,z-score,[12],-0.698
same,composite z-score,[13],-0.646
same,composite z-score,[14],-0.107
same,composite z-score,[15],-0.589
same,composite z-score,[16],-0.208
same,composite z-score,[17],-0.138
same,composite z-score,[18],-0.033
same,composite z-score,[19],-0.865
same,composite z-score,[20],0.0086
CN(C)CCCCCCNC(=O)[C@@H]1C[C@@H]2C(=O)N3CCC[C@H]3C(=O)N2[C@@H]1c1ccc(O)cc1,composite z-score,[1],0.609
same,composite z-score,[2],0.381
same,composite z-score,[3],0.234
same,z-score,[4],-1.51 (inactive)
same,composite z-score,[5],1.1
same,composite z-score,[6],1.34
same,composite z-score,[7],0.842
same,composite z-score,[8],1.48
same,composite z-score,[9],1.69
same,composite z-score,[10],0.254
same,composite z-score,[11],1.42
same,z-score,[12],1.49
same,composite z-score,[13],1.5
same,composite z-score,[14],-1.95
same,composite z-score,[15],-1.42
same,composite z-score,[16],-0.062
same,composite z-score,[17],0.42
same,composite z-score,[18],-0.364
same,composite z-score,[19],2.23
same,composite z-score,[20],2.36
